Screen size: about 400,000 compounds; about 1,900 (0.47%) were called active. Another 14% or so got no clear call; they are omitted. Only a selection was taken, and actives are over-represented in it overall. A number with no mark means an inactive call. Calls follow the shape of the dose curve; as a rule, active = well fitted cell-killing curve with a large enough effect; inconclusive = small, poorly fitted or top-dose-only effect, or effect the other way; inactive = no such curve, though single readings can be large or run the other way.
Test: Viability Counterscreen for Primary qHTS for Inhibitors of ATXN expression; also: nearly all actives have a fitted effect of over 40% in size
Conditions: S2 cells (HEK-293 line with an ATXN2-luciferase reporter) viability, CellTiter-Fluor protease fluorescence, 24 h; series mostly up to 56.7 µM; activity change, negative = cytotoxicity: at the top concentration
Potency is read from the fitted curve at half-maximal effect.

Compared with `COc1ccc(C(C#N)=C2C=CC(=NO)c3ccccc32)cc1`, `COc1ccccc1NC(=O)c1oc2ccccc2c1NC(=O)COc1ccccc1OC` is lower in “activity change, negative = cytotoxicity” value: -0.613% for the first, -17.9% for the second.

Going from `CO[C@]1(NC(=O)CSC(F)F)C(=O)N2C(C(=O)O)=C(CSc3nnnn3CCO)CO[C@H]21` to `Cn1c(=O)[nH]c(=O)c2c1nc(N1CCN(CCO)CC1)n2CCSc1nc2ccccc2s1`, the “activity change, negative = cytotoxicity” value rises from 9.74% to 12.4%.

Compared with `O=C(CCN1Cc2ccccc2OC(c2ccccc2)C1)N[C@@H]1CS(=O)(=O)C[C@H]1O` (some centres not stated), `Cc1ccccc1-c1ccc2c(c1)O[C@@H](CN(C)Cc1ccc(C(=O)O)cc1)[C@@H](C)CN([C@H](C)CO)S2(=O)=O` is lower in “activity change, negative = cytotoxicity” value: -3.77% for the first, -7.46% for the second.

First: CC(OC(=O)c1ccc([N+](=O)[O-])cc1)C(=O)NCC1CCCCC1 (configuration not stated)
Second: CC(OC(=O)c1cccc(S(=O)(=O)N2CCOCC2)c1)C(=O)NCC1CCCCC1 (configuration not stated)
The “activity change, negative = cytotoxicity” value of the first is higher: -6.52% for the first, -31.2% for the second.

Compared with `CCOC(=O)Cc1cccc(-c2cc(CCCCCCc3ccc(O[C@H]4O[C@H](COC(C)=O)[C@@H](OC(C)=O)[C@H](OC(C)=O)[C@@H]4OC(C)=O)c(-c4cccc(CC(=O)OCC)c4)c3)ccc2O[C@H]2O[C@H](COC(C)=O)[C@@H](OC(C)=O)[C@H](OC(C)=O)[C@@H]2OC(C)=O)c1`, `CC(C)(C)S(=O)N1Cc2cc(C(=O)NCCCN3CCOCC3)nc(-c3cccc(-c4cc5ccccc5o4)c3)c2[C@H]1CCO` (some centres not stated) is lower in “activity change, negative = cytotoxicity” value: -7% for the first, -37.5% for the second.

First: CN(C)CCNC(=O)c1ccc(-c2cn3c(-c4ccc(Oc5ccccc5)cc4)cnc3cn2)cc1
Second: CC(=O)Nc1ccc(-c2cn3cccnc3n2)cc1
The “activity change, negative = cytotoxicity” value of the first is higher: 3.68% for the first, -17.5% for the second.

Compared with `CCCCN1CC(COCc2ccccc2)OCCS1(=O)=O` (configuration not stated), `CN1CCN(c2nc3c(c(=O)[nH]c(=O)n3C)n2Cc2cccc3ccccc23)CC1` is lower in “activity change, negative = cytotoxicity” value: -18.3% for the first, -28.2% for the second.

First: Cc1oc2ccc(O)c(CN3CCOCC3)c2c1C(=O)Nc1cccc(Cl)c1C
Second: CCN1CCN(Cc2c(O)ccc3oc(C)c(C(=O)Nc4ccc(C)cc4C)c23)CC1
The “activity change, negative = cytotoxicity” value of the first is lower: -18.9% for the first, -3.39% for the second.

First: COC(=O)/C=C(/C)N
Second: COCCN1CCN(C(=O)c2sc3ncnc(NCC4CCCO4)c3c2C)CC1 (configuration not stated)
The “activity change, negative = cytotoxicity” value of the first is higher: -9.41% for the first, -15.3% for the second.

Going from `O=C(Nc1ccncc1)c1ccccc1[N+](=O)[O-]` to `Cc1csc(NC(=O)Nc2ccccc2[N+](=O)[O-])n1`, the “activity change, negative = cytotoxicity” value falls from -7.59% to -25.1%.

Going from `COCc1cccc(-c2csc(C(O)c3ccc(F)cc3)n2)c1` (configuration not stated) to `O=C(CSC1=NCCS1)Nc1nc(-c2ccccc2)cs1`, the “activity change, negative = cytotoxicity” value rises from -24.3% to -18.4%.

In the case of `CN[C@@H]1[C@@H](O)[C@@H](O[C@@H]2[C@H](O)[C@H](O[C@H]3OC(CN)=CC[C@H]3N)[C@@H](N)C[C@H]2N)OCC1(C)O` (some centres not stated), the “activity change, negative = cytotoxicity” value is reported as -11.6%.

For `CC[n+]1cc(C)ccc1/C=C/c1ccc(N(C)C)cc1`, the Potency was 25.1 µM (active).
In the case of `COc1cc(C(=O)OC(C)C(=O)NCC2CCCCC2)cc(NC(=O)c2ccco2)c1OC` (configuration not stated), the Potency is reported as 31.6 µM (active).
With `CCCCC[C@H](C)N1C[C@@H](COCc2ccccc2)Oc2cc(N3CC[C@@H](N(C)C)C3)ccc2S1(=O)=O` the Potency was 25.1 µM (active).
With `Cc1oc2ccc(O)c(CN3CCCCC3)c2c1C(=O)Nc1cccc(C(F)(F)F)c1` the Potency was 28.2 µM (active).
For `CC(=O)Oc1ccccc1C(=O)Nc1ncc([N+](=O)[O-])s1`, the Potency was 39.8 µM (active).
With `Cn1c(=O)[nH]c(=O)c2c1nc(N1CCN(C(c3ccccc3)c3ccccc3)CC1)n2CCO` the Potency was 3.16 µM (active).
With `CC(=O)Nc1ccc(-c2csc(NC(=O)Nc3ccccc3)n2)cc1` the Potency was 15 µM (active).

For `NCC[C@H](O)C(=O)N[C@@H]1C[C@H](N)[C@@H](O[C@H]2O[C@H](CN)[C@@H](O)[C@H](O)[C@@H]2O)[C@H](O)[C@@H]1O[C@H]1O[C@H](CO)[C@@H](O)[C@H](N)[C@@H]1O`, the activity change, negative = cytotoxicity was -2.32% [at 0.575 µM].

For `CC(Oc1ccccc1)C(=O)N[C@@H]1C(=O)N2[C@@H]1SC(C)(C)[C@@H]2C(=O)O` (some centres not stated), the “activity change, negative = cytotoxicity” value was -12.4% [at 25.4 µM].

From PubChem BioAssay AID651635 (National Center for Advancing Translational Sciences (NCATS), 2012)
